PubChem BioAssay (NCI)
Several values for one entry are separate records, joined by “and”; a condition that tells them apart may be missing. Equal entries are not always repeated. This is part of a sample that, as a whole, favours compounds with a hit. Of some 83,000 tested, about 20% had one in any assay.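 48-hour exposure, single concentration, 96-well plates; percent growth endpoint where 0 means no net growth. Active: below 10.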 Activity calls are given as the source filed them.

These compounds were tested on HL-60(TB) leukemia (assay: NCI-60 one-dose screen, 48 h (100 = growth as untreated, 0 = no growth, -100 = all killed)). Details: 10 µM unless noted.

Structure (SMILES) | growth
O=C(CNc1c(Cl)cccc1Cl)Nc1ccc(-c2nc3ccccc3s2)cc1 | 70.7% (inactive)
Nc1c(Br)cc(Br)c2c1[nH]c(=O)c1ccccc12 | 89.8% (inactive)
O=[N+]([O-])c1ccc(N2CCN(Cc3ccccc3)CC2)c2c1no[n+]2[O-] | -33.2% (active)
OCc1c(-c2ccccc2)nc2sccn12 | 130% (inactive)
N=C(N)c1ccc(-c2ccc(/C=C/c3ccccc3)s2)cc1 | -39.5% (active)
O=C1Nc2cc(Cl)ccc2/C1=C/c1ccc(N2CCOCC2)s1 | 93.4% (inactive)
CCOC(=O)c1nc2c3ccccc3ccn2c1C(=O)OCC | 97.1% (inactive)
Nc1ccc(-c2cc3c(Nc4ccc(OCc5cccc(F)c5)c(Cl)c4)ncnc3s2)cc1 | 48.3% (inactive)
CC(=O)c1c(O)c(C)c(O)c2c1OC1=CC(=O)/C(=C(/C)N)C(=O)C12C (centres undefined) | 84.4% (inactive)
COc1ccc(/C=C/C(=O)/C=C(/C=C/c2ccc(OC)c(OC)c2)OB(F)F)cc1OC | 19.7% (inactive)
COc1cc(/C=N/NC(=O)Cn2c(-c3ccc(C)o3)nc3ccccc32)ccc1OCc1ccccc1 | 87.4% (inactive)
Cc1ccc2nc3ccccc3c(NCc3ccccc3)c2c1 | 40.6% (inactive)
Cc1cc(O)c2c(c1)C(=O)c1cc(O)cc(O)c1C2=O | 121% (inactive) and 83.6% (inactive)
ON=C1CCCCCCCC1 | 61.9% (inactive) and 105% (inactive)
COCCn1cc(-c2nc(-c3cccnc3)cs2)c2cc(F)ccc21 | 93.4% (inactive)
Cc1ccc(N)c(S(=O)(=O)O)c1 | 74.5% (inactive)
COc1cnc2c(c1)C(=O)c1c-2n(CCCNCCO)c(=O)c2ccncc12 | 16.1% (inactive)
Cn1c(=O)cc(NC(=O)CN2CCN(c3cc4c(cc3F)c(=O)c(C(=O)O)cn4C3CC3)CC2)[nH]c1=O | 98.2% (inactive)
Cc1ccc(S(=O)(=O)OCCN(CCOS(=O)(=O)c2ccc(C)cc2)c2c[nH]c(=O)[nH]c2=O)cc1 | 99.2% (inactive)
COc1cc(CC#N)c([N+](=O)[O-])cc1OC | 92.6% (inactive)

Structure (SMILES) | growth
COc1cc2nc3c(=O)n(-c4ccc(C#N)cc4)cnn3c(=O)c2cc1OC | 92.1% (inactive)
BrC/C=C/C[P+](c1ccccc1)(c1ccccc1)c1ccccc1 | 9.15% (active)
COc1ccc(C(C)=O)cc1S(=O)(=O)Nc1c(N)nc(SC)[nH]c1=O | 96.8% (inactive)
O=C(O)c1ccccc1C(=O)OC1CCCC2CCCC21 (centres undefined) | 104% (inactive)
CCCCCCCCCCCCCCCC(N)c1ccccc1 (centres undefined) | -14.3% (active)
CC(C)(C)N1CCC1CN (centres undefined) | 125% (inactive)
CC(=O)Cc1nsc(NC(=O)c2cc(-c3cc(Cl)cc(Cl)c3)oc2C)n1 | 96.5% (inactive)
O=[N+]([O-])c1ccc2c(c1)Cc1cc(F)ccc1-2 | 114% (inactive)
CC(C)(C)c1cnc(CSc2cnc(NC(=O)C3CCNCC3)s2)o1 | -40.4% (active)
CCCCCCCCOc1ccc(/C=N/Nc2cc(C)nc3ccc(Cl)cc23)cc1 | 13.5% (inactive)
Nc1c2ccccc2nc2ccccc12 | 21% (inactive) and 9.95% (active) and 47.7% (inactive)
COc1ccc2c(c1)C(=O)c1c-2c(OCCN2CCCCC2)nc2ccc(OC)cc12 | 17.1% (inactive)
COc1ccc(C2=CC(c3cc(OC)c(OC)c(OC)c3)NC(=O)N2)cc1OC (centres undefined) | 2.95% (active)
Cc1cccc(C)c1NC(=O)CN(CC(C)C)CC(O)COc1ccccc1 (centres undefined) | 98% (inactive)
O=C1C(Cl)=C(Nc2ccc(O)cc2)C(=O)N1Cc1ccc(Cl)cc1 | 32.8% (inactive)
COc1cc(NC(=O)CCl)ccc(=O)c1 | 77.1% (inactive)
O=C(Cc1ccccn1)C(F)(F)C(F)(F)C(F)(F)F | 105% (inactive)
Cc1ccc(Nc2ccc(Nc3ccc(C)cc3S(=O)(=O)O)c3c2C(=O)c2ccccc2C3=O)c(S(=O)(=O)O)c1 | 99.4% (inactive)
COc1ccccc1C(=O)/C=C/c1cc2cccc(OC)c2[nH]c1=O | -10.5% (active)
